Assay [1] concerns XIP peptide (Xip251-270) binding. Description: XIP fragment 251-270 binding compounds – biochemical, small-molecule microarray, fluorescence 635/667 nm, 0.1 µg/mL protein, primary screen (AID 1182). Particulars: fluorescent protein binding, 635 nm, higher = more signal, called active from +8 up or from −8 down.
The test system of the next assay is XIP peptide (Xip251-270). Description: compounds binding XIP fragment 251-270 – biochemical, small-molecule microarray, fluorescence 635/667 nm, 0.5 µg/mL protein, primary screen (AID 1183). Particulars: fluorescence 635 nm, higher = more signal.
The nature of assay [2]: blood-stage malaria parasite viability loss – strain 3D7, DAPI fluorescence, 100 nL, primary screen (AID 1184).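 Further: parasites grown inside human red blood cells in medium with human serum.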 Particulars: P. falciparum 3D7 growth, 3 d, higher = more signal.
In assay [3] the target is Homeobox protein Hox-A13 (Mus musculus) (UniProt Q62424). Put plainly: disruptors of Hoxa13 oligonucleotide interaction – biochemical, fluorescence polarization, labeled oligonucleotide, primary screen (AID 1185). Particulars: Hoxa13:DNA binding, 15 min, higher = more signal, called active from +8 up or from −8 down.
Assay [4] can be described thus: blockers of DNA damage checkpoint Chk1 activation – imaging, HeLa, hydroxyurea, phospho-Chk1 antibody, percent positive cells, primary screen (AID 1186). Particulars: hydroxyurea-induced phospho-Chk1 immunofluorescence imaging, higher = more signal.
Assay [5] in a line: blockers of DNA damage checkpoint Chk1 activation – imaging, HeLa, hydroxyurea, phospho-Chk1 nuclear intensity, primary screen (AID 1187). Particulars: hydroxyurea-induced phospho-Chk1 immunofluorescence imaging, higher = more signal.

Consider 26 molecules from PubChem BioAssay.

The source made the active and inactive calls. Unless noted, how the calls were made is not given here.

Chain of Homeobox protein Hox-A13 (Mus musculus) (Q62424 whole entry, looked up): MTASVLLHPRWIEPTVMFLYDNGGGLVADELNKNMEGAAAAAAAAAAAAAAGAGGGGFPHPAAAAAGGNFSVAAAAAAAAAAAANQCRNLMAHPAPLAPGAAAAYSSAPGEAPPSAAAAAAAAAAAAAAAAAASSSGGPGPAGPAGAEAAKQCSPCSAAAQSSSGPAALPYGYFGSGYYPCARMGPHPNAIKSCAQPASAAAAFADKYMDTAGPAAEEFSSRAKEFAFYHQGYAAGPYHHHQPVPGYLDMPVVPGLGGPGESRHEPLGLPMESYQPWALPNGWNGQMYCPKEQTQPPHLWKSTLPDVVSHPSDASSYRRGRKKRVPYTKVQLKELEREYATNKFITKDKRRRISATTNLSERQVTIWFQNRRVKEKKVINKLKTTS

As for `CN(C)C(=O)[C@@]1(CCC(=O)OC(C)(C)C)COC(c2ccc(OCCCO)cc2)=N1`, the composite z-score is 0.9 (inactive) in assay [1] and 0.846 in the assay on XIP peptide (Xip251-270). The z-score in assay [2] is 0.388; in assay [3], -3.81 (inactive); in assay [4] it was -0.0526 (inactive); in assay [5] it was 0.337 (inactive).

As for `CN1C(=O)C2C=CC(C(O)c3ccc(F)cc3)N(N3CCCCC3)C2C1=O` (stereo unspecified), the values for the composite z-score (in assay [1]; in the assay on XIP peptide (Xip251-270)) were 0.612 (inactive) and -0.635, respectively. In addition, the z-score in assay [2] was -0.0184; in assay [3], -7.46 (inactive); in assay [4], 0.64 (inactive); in assay [5], -0.206 (inactive).

As for `C[N+](C)(C)CCCCCCNC(=O)[C@@H]1C[C@@H]2C(=O)NCC(=O)N2[C@@H]1c1cccc(OCCO)c1`, the composite z-score in assay [1] was 0.525 (inactive); with XIP peptide (Xip251-270), 0.421. Also, the z-score in assay [2] was -0.848; in assay [3] it was -4.4 (inactive); in assay [4], -0.177 (inactive); in assay [5] it was -0.261 (inactive).

With `O=C1C[C@@](C(=O)O)(c2ccc([N+](=O)[O-])cc2)[C@@H](c2ccc(CO)cc2)N1CC12CC3CC(CC(C3)C1)C2`, the composite z-score in assay [1] was 0.312 (inactive); in the assay with XIP peptide (Xip251-270), 0.748. Further, the z-score in assay [2] was -0.626; in assay [3], -3.96 (inactive); in assay [4] it was -0.226 (inactive); in assay [5], -0.715 (inactive).

With `O=C1C2C=CC(C(O)c3ccc(Br)cc3)N(Nc3ccccc3)C2C(=O)N1c1ccccc1` (stereo unspecified), the composite z-score in assay [1] is 0.65 (inactive); in the assay with XIP peptide (Xip251-270) it was 0.324. For the same molecule, the z-score was -0.18 in assay [2], -3.62 (inactive) in assay [3], 0.348 (inactive) in assay [4] and 0.453 (inactive) in assay [5].

As for `O=C(Nc1cc(Br)ccc1C(=O)NCc1cccc(O)c1)c1ccccc1`, the composite z-score in assay [1] was 2.11 (inactive); in the assay with XIP peptide (Xip251-270) it was 0.597. Besides, the z-score in assay [2] was -0.64; in assay [3] it was -0.429 (inactive); in assay [4], 0.0071 (inactive); in assay [5], -0.27 (inactive).

In the case of `COCC(=C=CC[C@@H](O)c1ccccc1OCCO)C[C@@H](O)COCc1ccccc1`, the values for the composite z-score (in assay [1]; in the assay with XIP peptide (Xip251-270)) were -0.581 (inactive) and 0.262, respectively. Moreover, the z-score was -2.84 in assay [2], -4.38 (inactive) in assay [3], -1.14 (inactive) in assay [4] and -0.978 (inactive) in assay [5].

On to `NC(=O)NCC#Cc1ccc2c(c1)[C@]1(C(=O)N2)[C@H](c2ccc(O)cc2)N2[C@H](c3ccccc3)[C@H](c3ccccc3)OC(=O)[C@H]2[C@@H]1C(=O)NC[C@H](O)c1ccccc1`, for which the composite z-score is -0.0884 (inactive) in assay [1] and -0.294 in the assay with XIP peptide (Xip251-270). Besides, the z-score in assay [2] is -0.547; in assay [3], -0.93 (inactive); in assay [4] it was -0.186 (inactive); in assay [5], -0.151 (inactive).

In the case of `CN1C(=O)C2C=CC(C(O)COCc3ccccc3)N(Nc3ccccc3)C2C1=O` (stereo unspecified), the results for the composite z-score (in assay [1]; in the assay with XIP peptide (Xip251-270)) were -0.184 (inactive) and 0.311, respectively. Besides, the z-score in assay [2] is 0.872; in assay [3] it was -2.91 (inactive); in assay [4], 0.466 (inactive); in assay [5] it was 0.764 (inactive).

For the molecule `O=C(NCc1ccccc1)[C@]1(Cc2ccccc2)N=C(c2ccc(OCCCO)cc2)O[C@@H]1c1ccccc1`, the values for the composite z-score (in assay [1]; in the assay with XIP peptide (Xip251-270)) were 0.0268 (inactive) and 0.117, respectively. For the same molecule, the z-score is -2.18 in assay [2], -2.75 (inactive) in assay [3], -0.875 (inactive) in assay [4] and -1.17 (inactive) in assay [5].

Regarding `COC(=O)[C@@]1(Cc2ccc(OC)cc2)[C@H]2c3cc(C(=O)N4CCCC4)n(CCc4ccc(O)c(OC)c4)c3C[C@H]2CN1C(=O)c1ccccc1`, the composite z-score in assay [1] was 0.739 (inactive); with XIP peptide (Xip251-270), -0.506. Moreover, the z-score in assay [2] is -0.37; in assay [3], -4.35 (inactive); in assay [4], 0.219 (inactive); in assay [5], 0.0055 (inactive).

`CCCC=C(CCC)[C@@H](NS(=O)(=O)c1ccccc1)c1ccc(C(F)(F)F)cc1`: the composite z-score in assay [1] is -0.363 (inactive); with XIP peptide (Xip251-270), 0.528. Besides, the z-score in assay [2] was 0.118; in assay [3] it was -1.19 (inactive); in assay [4] it was -0.147 (inactive); in assay [5], -0.423 (inactive).

With `CCOC(=O)C1=CCC(c2cccc(Cl)c2)O1` (stereo unspecified), the values for the composite z-score (in assay [1]; in the assay with XIP peptide (Xip251-270)) were 1.62 (inactive) and 0.183, respectively. The z-score is -1.25 in assay [2], -0.834 (inactive) in assay [3], 0.296 (inactive) in assay [4] and -0.0984 (inactive) in assay [5].

Turning to `COc1cc(C(O)C2C=CC3C(=O)NC(=O)C3N2Nc2ccc(Cl)cc2Cl)cc(OC)c1OC` (stereo unspecified), the composite z-score was 0.587 (inactive) in assay [1] and 0.619 with XIP peptide (Xip251-270). Also, the z-score in assay [2] is -0.395; in assay [3] it was -6.07 (inactive); in assay [4], 0.136 (inactive); in assay [5], 0.148 (inactive).

As to `C#CCOC(=O)N[C@H](C=CCCCC)c1ccccc1`, the composite z-score in assay [1] was 0.0811 (inactive); with XIP peptide (Xip251-270) it was -0.632. Moreover, the z-score was -0.817 in assay [2], -3.62 (inactive) in assay [3], 0.163 (inactive) in assay [4] and 0.195 (inactive) in assay [5].

`CC(C)C(CO)N1C(=O)[C@@H]2[C@H]3C(=O)OCC=C[C@H]3OC23C=CCN(CCN2CCOCC2)C(=O)[C@@H]13` (stereo partly specified): the composite z-score was 0.708 (inactive) in assay [1] and 0.3 in the assay with XIP peptide (Xip251-270). The z-score was -0.0296 in assay [2], -4.54 (inactive) in assay [3], 0.318 (inactive) in assay [4] and 0.436 (inactive) in assay [5].

Consider `COc1ccc([Si](C)(C)[C@@H]2[C@@H](CCO)O[C@]3(C(=O)N(Cc4cccc(N5C(=O)COc6ccccc65)c4)c4ccccc43)[C@H]2C)cc1`, for which the composite z-score in assay [1] is -0.417 (inactive); in the assay on XIP peptide (Xip251-270) it was 0.763. The z-score in assay [2] is -2.78; in assay [3] it was -1.01 (inactive); in assay [4], -1.02 (inactive); in assay [5], -1.18 (inactive).

`CCCC[C@@H](O)C1=C(COc2ccccc2)Cn2c(=O)n(-c3ccccc3)c(=O)n2[C@H]1CO`: the composite z-score was 1.52 (inactive) in assay [1] and 0.628 in the assay with XIP peptide (Xip251-270). Besides, the z-score was -0.471 in assay [2], -6.48 (inactive) in assay [3], -0.532 (inactive) in assay [4] and 0.347 (inactive) in assay [5].

With `[N-]=[N+]=NCc1ccccc1[C@H]1OC(c2ccc(OCCCO)cc2)=N[C@@]1(Cc1ccccc1N=[N+]=[N-])C(=O)N1CCCCC1`, the composite z-score is 0.538 (inactive) in assay [1] and 0.831 in the assay on XIP peptide (Xip251-270). Moreover, the z-score in assay [2] is -2.15; in assay [3], -0.972 (inactive); in assay [4], -0.335 (inactive); in assay [5] it was -0.35 (inactive).

Turning to `CCCC=C(CCC)[C@@H](NS(=O)(=O)CC)c1ccccc1`, the composite z-score in assay [1] is -0.255 (inactive); in the assay on XIP peptide (Xip251-270), 0.52. The z-score in assay [2] was -0.977; in assay [3] it was -0.298 (inactive); in assay [4], 0.304 (inactive); in assay [5] it was 0.408 (inactive).

For the molecule `COC(=O)[C@@]1(Cc2ccc(OC)cc2)[C@H]2c3cc(C(=O)N4CCCC4)n(Cc4ccc(C)o4)c3C[C@H]2CN1C(=O)c1ccccc1`, the composite z-score is 0.0373 (inactive) in assay [1] and 0.283 in the assay with XIP peptide (Xip251-270). In addition, the z-score was -1.77 in assay [2], -5.91 (inactive) in assay [3], -0.683 (inactive) in assay [4] and -1.38 (inactive) in assay [5].

Regarding `CC(C)C[C@@H]1NC(=O)[C@@H]2C[C@H](C(=O)NCCCC[N+](C)(C)C)[C@H](c3cccc(OCCO)c3)N2C1=O`, the composite z-score in assay [1] is 0.974 (inactive); with XIP peptide (Xip251-270), 0.0734. In addition, the z-score in assay [2] was 0.0751; in assay [3], -3.05 (inactive); in assay [4], -0.366 (inactive); in assay [5], -0.333 (inactive).

For `C[C@@H]1ON(c2ccccc2)[C@H](c2ccccc2)[C@H]1C(=O)N1C(=O)OC[C@H]1Cc1ccccc1`, the results for the composite z-score (in assay [1]; in the assay with XIP peptide (Xip251-270)) were 0.0959 (inactive) and 0.351, respectively. For the same molecule, the z-score in assay [2] was -1.96; in assay [3], -1.4 (inactive); in assay [4], -0.673 (inactive); in assay [5], -0.308 (inactive).

`CCCCC(CC)C(O)C1C=CC2C(=O)NC(=O)C2N1Nc1ccccn1` (stereo unspecified): the composite z-score is 0.327 (inactive) in assay [1] and 0.781 in the assay on XIP peptide (Xip251-270). In addition, the z-score was 0.133 in assay [2], -3.87 (inactive) in assay [3], 0.0438 (inactive) in assay [4] and -0.119 (inactive) in assay [5].

Take `O=C1c2ccccc2C(=O)C2CC([C@H]3Oc4ccccc4S(=O)(=O)N4CCC[C@@H]34)=CCC12` (stereo partly specified): the composite z-score in assay [1] is -0.26 (inactive); with XIP peptide (Xip251-270), -0.267. Moreover, the z-score in assay [2] is -1.24; in assay [3], -1.77 (inactive); in assay [4], -0.278 (inactive); in assay [5], -0.063 (inactive).

Turning to `O=C1C[C@@](C(=O)NCc2ccccc2)(c2ccc([N+](=O)[O-])cc2)[C@@H](c2ccc(CO)cc2I)N1C1CCCCC1`, the figures for the composite z-score (in assay [1]; with XIP peptide (Xip251-270)) were 0.193 (inactive) and 0.676, respectively. The z-score in assay [2] was -1.45; in assay [3] it was -3.45 (inactive); in assay [4], 0.173 (inactive); in assay [5], 0.408 (inactive).
